Experimental data from PubChem BioAssay (NCI).
The panel holds about 79,000 compounds, 15% with a hit somewhere; the sample as a whole holds those more often. A number with no mark means an inactive call. The source made the active and inactive calls. Rule as the data show it: active = growth inhibition above about 70%; inactive = the rest.

Assays:
[1] = NCI Yeast Anticancer Drug Screen. Data for the rad50 strain (AID 155);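 also: 0% = growth of vehicle-only cultures of the same strain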; settings: S. cerevisiae rad50 strain growth inhibition, stronger effect = higher value
Summary of the method: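 Inhibition values express reduced yeast growth in compound-treated cultures relative to vehicle-treated controls.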

[2] = NCI Yeast Anticancer Drug Screen. Data for the mec2-1 strain (AID 157); settings: S. cerevisiae mec2-1 strain, stronger effect = higher value
Summary of the method: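 mec2-1 yeast strain, carrying an alteration in DNA damage repair or cell cycle control, was exposed to compounds; growth inhibition was measured relative to vehicle-treated controls.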

[3] = NCI Yeast Anticancer Drug Screen. Data for the sgs1 mgt1 strain (AID 161);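 also: 0% = growth of cultures given vehicle only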; settings: S. cerevisiae sgs1 mgt1 strain, stronger effect = higher value
Summary of the method: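 Compounds are added to genetically altered yeast, and growth is compared with cultures given vehicle alone to give percent inhibition.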

[4] = NCI Yeast Anticancer Drug Screen. Data for the cln2 rad14 strain (AID 165);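 also: 0% = growth equal to vehicle treated cultures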; settings: S. cerevisiae cln2 rad14 strain, stronger effect = higher value
Summary of the method: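 Yeast carrying cln2 and rad14 alterations (cell cycle control and DNA damage repair) were exposed to compounds. Growth inhibition was measured against vehicle-treated controls.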

[5] = NCI Yeast Anticancer Drug Screen. Data for the bub3 strain (AID 167); settings: S. cerevisiae bub3 mutant strain, stronger effect = higher value
Summary of the method: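 Steps: expose the mutant yeast strain to compound; grow alongside vehicle-treated cultures; measure growth; express inhibition against the vehicle cultures.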

[6] = NCI Yeast Anticancer Drug Screen. Data for the mlh1 rad18 strain (AID 175); settings: S. cerevisiae mlh1 rad18 strain growth inhibition, stronger effect = higher value
Summary of the method: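 Growth inhibition of the yeast strain was measured after compound exposure and expressed relative to vehicle-treated controls. The strain carries defined defects in DNA damage repair.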

[7] = at 5.0 µM (retest, dose inferred, filed as 0.5)
[8] = at 50.0 µM (retest, dose inferred, filed as 5.0)

Structure (SMILES)	growth inhibition [1, 7] [%]	growth inhibition [1, 8]	growth inhibition ([1]; at 50.0 µM)	growth inhibition [2, 7] [%]	growth inhibition [2, 8]	growth inhibition ([2]; at 50.0 µM)	growth inhibition [3, 7] [%]	growth inhibition [3, 8]	growth inhibition ([3]; at 50.0 µM)	growth inhibition [4, 7] [%]	growth inhibition [4, 8]	growth inhibition ([4]; at 50.0 µM)	growth inhibition [5, 7] [%]	growth inhibition [5, 8]	growth inhibition ([5]; at 50.0 µM)	growth inhibition [6, 7] [%]	growth inhibition [6, 8]	growth inhibition ([6]; at 50.0 µM)
COC1/C=C\OC2(C)Oc3c(C)c(O)c4c(c3C2=O)C2=NC(C)(C)N(c3ccccc3)C2=C(NC(=O)/C(C)=C\C=C\C(C)C(O)C(C)C(O)C(C)C(OC(C)=O)C1C)C4=O (configuration not stated)	-2	78% (active)	24.9%	-2	95% (active)	53.5%	-2	85% (active)	72.8% (active)	2	91% (active)	39.9%	-7	69%	27.9%	-2	86% (active)	51.9%
Cc1ccc2cc3ccccc3c(-c3ccccc3)c2c1	5	-3%	10.6%	-13	-29%	12.9%	6	-61%	-9.35%	5	-16%	37%	-11	-12%	-1.15%	-2	0%	-5.65%
CC(Br)Cc1ccc2c(c1)OCO2 (configuration not stated)	3	0%	1.15%	2	-2%	44.5%	3	-3%	19.8%	3	-1%	-3.8%	-10	-14%	-28.5%	-4	1%	-12.4%
COc1ccc2nc3cc(Cl)ccc3c(Nc3nccs3)c2c1	14	90% (active)	95.1% (active)	12	93% (active)	70% (active)	13	90% (active)	94.4% (active)	9	87% (active)	58.5%	6	96% (active)	94.5% (active)	6	94% (active)	88.2% (active)
CCCCNC(=O)OCCN=C1c2ccccc2C(Br)C(Br)c2ccccc21 (configuration not stated)	5	37%	98.4% (active)	2	23%	98.5% (active)	-5	21%	97.3% (active)	7	20%	97.8% (active)	9	28%	97.8% (active)	13	74% (active)	98.5% (active)
CN(Cc1ccccc1)C(c1ccccc1)C(O)C(O)(c1ccccc1)c1ccccc1 (configuration not stated)	-10	40%	85.2% (active)	10	78% (active)	58.2%	-3	70% (active)	87.3% (active)	-26	16%	19.7%	-9	58%	30.4%	18	81% (active)	72.5% (active)
CC(C)(C)C1CCC(SCCO)CC1 (configuration not stated)	-22	98% (active)	97.5% (active)	-2	95% (active)	91.9% (active)	-3	98% (active)	97.7% (active)	-9	97% (active)	90% (active)	-8	98% (active)	95% (active)	14	99% (active)	95.4% (active)
CCCC(=O)NCCNC(=O)CCC	-154	-159%	4.35%	-48	-54%	7.75%	-61	-62%	1.75%	-50	-62%	45.8%	-69	-82%	-3.15%	-139	-117%	10.1%
C/C(=N\Oc1ncc([N+](=O)[O-])c(O/N=C(\C)c2ccccc2)n1)c1ccccc1	52	-24%	43.2%	37	-11%	66.8%	53	-10%	83% (active)	28	-20%	45.7%	48	-16%	50.6%	54	-11%	94.2% (active)
